The full ranking holds about 59,000 sequences; the median of the read-out is about -0.00055, and the lowest 2% start at about -2. Only a selection was taken, and the lowest values are over-represented in it overall.

Data on 67 sequences can be found in PubChem BioAssay AID1159506 (National Center for Advancing Translational Sciences (NCATS), 2015).

The nature of this assay: Identification of proteins required for the processing of the EWS-FLI1 nascent transcript.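 Note: robust z of luciferase light less the median z of siRNAs with the same seed.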 To be noted: TC32 Ewing sarcoma NR0B1-luc vs CMV-luc (EWS-FLI1 target promoter against control promoter), 48 h; screened at 20 nM (by protocol). On the procedure: Ewing sarcoma (ES) cells depend on the EWS-FLI1 fusion transcription factor for cell survival. Using an assay of EWS-FLI1 activity and genome-wide siRNA screening we have identified proteins required for the processing of the EWS-FLI1 nascent transcript. Parallel genome-wide siRNA-mediated RNAi screens were conducted in Ewing sarcoma TC32 cell lines expressing a luciferase (luc) reporter protein driven by either the promoter of the EWS-FLI1 target gene NR0B1 (TC32-NR0B1-luc) or the CMV promoter (TC32-CMV-luc). Luciferase activity was assessed 48 hours post siRNA-transfection.
Twenty microl of serum-free media containing Lipofectamine RNAiMax (0.05 microl) was added to wells containing siRNA (0.8 pmol). Lipid and siRNA were allowed to complex for 45 min at ambient temperature before addition of 600 cells in RPMI-1640, 20% FBS to yield final transfection mixtures containing 20 nM siRNA in RPMI-1640, 10% FBS. Luciferase expression was measured using OneGlo (Promega, Madison, WI). The genome-wide screening campaign was conducted using Ambion's human genome library version 4.1 (Ambion, Austin TX). This library targets approximately 21000 human genes, three siRNAs per gene. Each siRNA is arrayed in an individual well of a 384-well plate. Parallel transfections were conducted in TC32-NR0B1-luc and TC32-CMV-luc cell lines and luciferase expression (OneGlo, Promega) was assayed 48 h later on a PerkinElmer Envision 2104 Multilabel plate reader (PerkinElmer, Waltham, MA). Qiagen's AllStars Negative control was incorporated on all screening plates for normalization (16 wells per plate). Qiagen, Germantown, MDsiGL4 was incorporated as a positive transfection control (16 wells per plate) on all plates. […] The raw luciferase data for the NR0B1- and CMV-luc screens were normalized and z-score-MAD transformed using standard methods (Chung et al., 2008). The miRNA-like seed sequence of every siRNA was determined and the median z-score for all siRNA sequences with the same seed sequence was calculated. This z-score was subtracted from the z-score associated with each siRNA with that seed sequence to generate a seed-adjusted z-score value (Z) that was used when the results for the three siRNAs corresponding to each gene were compared (Marine et al., 2012)
Regarding UCCUUUAGCACCUUCACCG against RAD23A, the seed-corrected z-score is -2.73.

In turn, UUCUGGAUAAACAUAUUCC against MCU yielded a seed-corrected z-score of -0.133.

The sequence AUAUCUACGAUCUAUAUCU against LOC645553 came in with a seed-corrected z-score of 0.695.

As for AAAUCCUCCAAACAUGUGC against ZNRF2, the seed-corrected z-score was -0.0777.

Turning to UCAUAUACAGCAAACGGGC against RHOJ, the seed-corrected z-score was -0.695.

As for UAUACGAUAAUGAAAUUCC against SPINK13, the seed-corrected z-score was 0.358.

Take UGACUUCACAUGGACUACG against IDH3B: the seed-corrected z-score was -2.07.

UCGCGGAUCAGAAAGGUGC against SOCS3 gave a seed-corrected z-score of -1.04.

For the sequence UGUAGCAUGACCGUCUUCC against LINC00239, the seed-corrected z-score is -0.84.

With UAAGCUUUUAUUGUGAAUG against GRP, the seed-corrected z-score was -2.97.

UAUUUGUUUCACCUCACUG against DNAJC8 returned a seed-corrected z-score of 1.25.

In turn, UACUUGACGAUGUUGCGCG against ADGRL1 yielded a seed-corrected z-score of -0.114.

Take UUCCUUAAUGGUGUAUUCG against RIN3: the seed-corrected z-score is 0.651.

For the sequence UUCGUGCUGGGUUAUCUCG against COL24A1, the seed-corrected z-score was 0.737.

Take UGAACGUCCCGUCUGAGUG against SCT: the seed-corrected z-score was -0.424.

With UAAAAUAUCAAGCGAAUCA against LOC399886, the seed-corrected z-score was 0.0836.

As to UAAAGGGUUGUGGGAAAUG against LRRC30, the seed-corrected z-score is -1.26.

UUUAUGCUGAGUCCCAUAG against APBB1IP: the seed-corrected z-score is -2.98.

On to UUGGAUCCAGUUGAUAACG against EPCAM, for which the seed-corrected z-score turned out to be 0.867.

On to AUACGUAUCCCGGACGCAG against SLC25A47, for which the seed-corrected z-score is 2.25.

For the sequence AGAUAGUACACUCAUAUGG against ZNF791, the seed-corrected z-score is -2.77.

Consider UGUAGAAUGAGUAGGCGGC against NMT2, for which the seed-corrected z-score turned out to be -0.0232.

For UGAAUUUCUCGAAUCUGUG against SF3B1, the seed-corrected z-score is -4.69.

Turning to UCGGAUUGAUCUGUUAUGG against CFAP54, the seed-corrected z-score was -1.05.

On to UUCUGGAUUAUAGUCAUCC against CWC22, for which the seed-corrected z-score is 0.478.

UAACCUCCAUCCGAGGUGG against INHA had a seed-corrected z-score of -0.1.

UACUGAAUCACUCCCUUGA against GALK1: the seed-corrected z-score was -0.0112.

For UAUGUCGUCUUGGAGAUCG against SNRNP27, the seed-corrected z-score is -0.0915.

Take UCCUCAUGUAUUUUGGUCC against ELOVL5: the seed-corrected z-score was -0.118.

For AUGACUUUAGGUCGCAUCG against FBXL12, the seed-corrected z-score is -13.4.

As for UUACGUUCUUGAAAGGCGG against IARS, the seed-corrected z-score was 1.47.

UUAUCUAUACAAAGCAGAC against KLRC3 had a seed-corrected z-score of -0.377.

As to UUCAUAUACAGCACAAUAC against CD58, the seed-corrected z-score was 1.5.

In the case of UUUCCUUCCAACUCUGCGC against ZNF835, the seed-corrected z-score came out at -1.63.

In the case of UCAUCUACGAUAUUCAUGA against ADAMTS14, the seed-corrected z-score was -0.269.

AUAGGUUCCUGUCUGUUGG against PYCRL: the seed-corrected z-score came to 0.415.

Take AAAGAUAUCAGUGACGAAG against HIST1H2BA: the seed-corrected z-score was -0.152.

Sequence AAAGUUUUCCCUUAUGAUG against MYADML2 returned a seed-corrected z-score of 0.381.

With UCGUUUCAAAGGGCUGUGG against SAMD4A, the seed-corrected z-score was -2.94.

UAUUAUCAAUGGUCCAGGG against AAGAB had a seed-corrected z-score of 0.496.

The sequence UCUCCUGUAACAGACUCUG against ERICH1 gave a seed-corrected z-score of 0.83.

Take UCAGGAUCCAGACAGUUGC against TP53AIP1: the seed-corrected z-score came out at 0.541.

Consider UUGGUUAUUCGAAGAGCUG against ME1, for which the seed-corrected z-score was -0.246.

With AUGGGAAUAGGAAAGUAUG against OR2M4, the seed-corrected z-score was -2.09.

Take AAACUUUCUCCUUAAGGCC against PRR11: the seed-corrected z-score was -0.21.

As to UUGGUUUAAAGUUAAGUUG against C5orf63, the seed-corrected z-score was -2.45.

UGAAGAGUAAGCUCAAACC against ASIC5: the seed-corrected z-score was -3.53.

As to AUUGUGAUGAACCUCGUCC against ARHGAP40, the seed-corrected z-score was -0.617.

Take UUGUUUAUGAGCAAGGUGG against RPL41: the seed-corrected z-score was -0.22.

AAUGUAAGGCCUUAAAUCG against MRPS27: the seed-corrected z-score stood at 0.696.

As for UUACGUAAUCCAGGGAUCG against LANCL2, the seed-corrected z-score amounted to -1.2.

As to UUGACGGUAAUAUCUGUCC against SMU1, the seed-corrected z-score is -3.14.

On to UCCUGAUCUAUCCAUAGGC against IFITM3, for which the seed-corrected z-score was -0.0222.

As to UACAUGCUCCGCACAGUCC against NOTCH1, the seed-corrected z-score was -0.17.

Take UUGGGUUGGAAGUCCACUG against SF3A1: the seed-corrected z-score was -2.15.

As for UGAGGACAAAGAAUCUUCC against MRPS18B, the seed-corrected z-score is 0.518.

With UCAGGAUAAAGAUUGUCGC against KDM4A, the seed-corrected z-score is 1.62.

UCUUGGAGUUCCGUCUUUG against FGF20: the seed-corrected z-score amounted to -0.184.

Take UCUGAUAGCAAUAACUUGG against PPCS: the seed-corrected z-score is -0.294.

As to UAUUUCACAACAGGCACCG against MYO1C, the seed-corrected z-score was -2.29.

For the sequence UUGAAUUCAUUGCAUGUCC against CTSZ, the seed-corrected z-score was 0.0627.

On to UUGGUUGCAAAGGAACUCC against NAB1, for which the seed-corrected z-score was -2.58.

Take UAGGUUACGUGUCCAGAGG against NR2F6: the seed-corrected z-score is -0.85.

UAAUUAAUAUCGUCCAGAG against C6orf120 had a seed-corrected z-score of -0.208.

For AAACCUUCCGGUUUAGAUG against KCNH5, the seed-corrected z-score worked out at -0.00192.

For UAUCUAAUUUUGGAAUCUC against VRK1, the seed-corrected z-score was -0.281.

Turning to AUAGGGUUUUACAUGAGGC against MYLK, the seed-corrected z-score was -0.272.
